Measured values: PubChem BioAssay AID463165 (Johns Hopkins Ion Channel Center, 2010)
In all, about 310,000 compounds went through this assay and about 1,400 (0.45%) were called active. The sample holds actives, similar compounds and a random draw of the others, so the mix is not that of the screen.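 Rule for the calls: active = B-score, a plate-corrected calcium signal, over three deviations above library mean, with baseline fluorescence within five deviations of library mean; inactive = the rest.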

Each molecule was assayed against Regulator of G-protein signaling 4 (Homo sapiens) (UniProt P49798) (assay: blockers of RGS4 function in M3R calcium signaling – cell-based, HEK293 M3R inducible RGS4, calcium flux, primary screen (AID 463165;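 note: RGS4 expression induced by doxycycline in cells with stable M3 receptor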;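 for B-score: B-score is computed from the integrated fluorescence ratio over baseline after carbachol; higher B-score means a larger calcium signal and so more RGS4 inhibition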)). Settings: Fluo-4 calcium flux, at 10 µM; B-score: active compounds read high unless noted; outcome: triggered by carbachol at its EC20 unless noted.
Regulator of G-protein signaling 4 (Homo sapiens), sequence (P49798 whole entry, looked up): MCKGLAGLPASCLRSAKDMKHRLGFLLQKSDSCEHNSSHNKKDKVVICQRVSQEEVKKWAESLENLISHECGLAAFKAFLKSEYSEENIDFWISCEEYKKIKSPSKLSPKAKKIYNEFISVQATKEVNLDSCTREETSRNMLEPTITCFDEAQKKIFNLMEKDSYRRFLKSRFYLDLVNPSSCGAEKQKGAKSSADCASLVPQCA

Row | SMILES | outcome | B-score
1 | C=CC12CN(C)[C@@H]3C4CO[C@H](C[C@H]41)[C@]1(C(=O)Nc4ccccc41)[C@@H]32 (stereo not given in full) | inactive | –
2 | CN(C)CC1Oc2ccccc2OC1(O)c1ccccc1 (stereo not given) | inactive | –
3 | O=C1NC(=O)N(c2ccccc2)C(=O)/C1=C/c1ccc([N+](=O)[O-])s1 | – | 4.87 (active)
4 | O=C1NC(=O)N(c2ccc(F)cc2)C(=O)/C1=C/c1ccc2c(c1)CCCN2Cc1ccccc1 | inactive [setting not given] | –
5 | CC1CCC(N(C)C2CCN(C)CC2)CC1 (stereo not given) | inactive | –
6 | O=c1[nH]c(=O)n(Cc2ccccc2)c(O)c1/C=N/Nc1c(F)c(F)c(F)c(F)c1F | inactive [setting not given] | –
7 | COC(=O)CN1C(=O)C2(C(C(=O)OC)=C(N)Oc3ccccc32)C2=C1CC(C)(C)CC2=O (stereo not given) | inactive | –
8 | O=C(CCNS(=O)(=O)c1ccccc1)Nc1ccc(Cl)cc1C(=O)c1ccccc1 | inactive | –
9 | Cc1ccc2c(c1)=C/C(=C\c1c(O)[nH]c(=O)[nH]c1=O)C(=O)N=2 | – | 5.31 (active)
10 | CC(C)(C)c1ccc(OC(=O)N2CCCCC2)cc1 | inactive | –
11 | O=C1NC(=O)N(Cc2ccco2)C(=O)/C1=C\c1ccc(-c2ccc(F)cc2)o1 | – | 15.5 (active)
12 | Cc1cccc(N2C(=O)NC(=O)/C(=C\c3cnn(-c4ccccc4)c3)C2=O)c1 | inactive [setting not given] | –
13 | O=C1N=c2ccccc2=C/C1=C\c1c(O)[nH]c(=S)[nH]c1=O | inactive [setting not given] | –
14 | O=C(N/N=C/c1c(O)n(C2CC2)c(=S)[nH]c1=O)c1ccccc1 | inactive [setting not given] | –
15 | CC(C)c1ccc(OCC(=O)N2CCCN(C)CC2)cc1 | inactive | –
16 | O=C(N/N=C/c1c(O)n(Cc2ccccc2)c(=O)[nH]c1=O)c1ccccc1 | – | 5.25 (active)
17 | O=c1[nH]c(O)c(C=Nc2cc(F)cc(F)c2)c(=O)[nH]1 | inactive [setting not given] | –
18 | O=C1NC(=O)N(Cc2ccco2)C(=O)/C1=C\c1cccn1CCOc1ccccc1 | inactive [setting not given] | –
19 | COC(=O)C1=C(c2ccccc2)C[C@@H]2CC[C@H]1N2C(=O)NCc1ccco1 | inactive | –
20 | Cc1cc(/C=C2/C(=O)NC(=O)N(Cc3ccco3)C2=O)c(C)n1-c1ccc(C(=O)O)cc1 | inactive [setting not given] | –
